Source: PubChem
Only some compounds are listed: those with a hit (about 11% of all), similar ones and a draw of the others.
BAZ2B block – BAZ2B (human) inhibition; Potency, µM (series often up to 114 µM), actives largely listed as inhibitors; AlphaScreen BAZ2B-H3K14Ac peptide displacement; hit rate 4.4% among 360,000; further: nearly all actives have a fitted effect of over 60% in size
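Complex of BAZ2B and biotin-H3K14Ac (50 nM apiece) forms over 30 min at RT, then faces library compounds up to 110 uM for another 30 min; AlphaScreen beads added, 20 min dark incubation, luminescence read.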
G9a inh – G9a (human) methyltransferase inhibition; Q96KQ7; G9a H3K9 monomethylation, AlphaScreen, 2 h; Potency, µM (doses to about 102 µM), most hits filed as inhibitors; hit rate 8.8% among 350,000; further: nearly all actives have a fitted effect of over 75% in size
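G9a (20 nM) was preincubated 15 min with compound, then reacted 2 h at room temperature with 500 nM biotin-H3K9 peptide and 20 µM SAM. Monomethyl-H3K9 detected by AlphaScreen using anti-H3K9me1 antibody.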
PLK1 PBD inh – inhibitors of human PLK1 polo-box domain binding; P53350; Plk1 PBD binding of FITC phosphopeptide, fluorescence polarization; Potency, µM, most hits filed as inhibitors; hit rate 2.8% among 360,000; AID 720504; further: series mostly up to about 57 µM; nearly all actives have a fitted effect of over 65% in size
HP1b chromo inh – inhibitors of HP1-beta chromodomain binding to methylated histone tails. Potency, µM (highest dose often 114 µM), most hits filed as inhibitors. hit rate 0.56% among 390,000. AlphaScreen HP1-beta / biotin-H3K9me3 peptide binding. P83916; further: nearly all actives have a fitted effect of over 70% in size
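Compound inhibition of the preformed complex between 50 nM HP1-beta and 50 nM biotinylated H3K9me3 peptide was read by AlphaScreen. Buffer was PBS pH 7.4 with 0.01% Tween-20. Incubations ran 30 min at room temperature, with 10 ug/mL donor/acceptor beads.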
JMJD2A Tudor inh – JMJD2A Tudor domain (human) inhibition; O75164; hit rate 4.4% among 390,000; Potency, µM (top dose mostly 114 µM), actives largely listed as inhibitors; AID 504339; AlphaScreen JMJD2A-Tudor / H3K4me3 peptide binding; further: nearly all actives have a fitted effect of over 50% in size
Target sequence (O75164 whole entry, looked up, the tested form may be a part): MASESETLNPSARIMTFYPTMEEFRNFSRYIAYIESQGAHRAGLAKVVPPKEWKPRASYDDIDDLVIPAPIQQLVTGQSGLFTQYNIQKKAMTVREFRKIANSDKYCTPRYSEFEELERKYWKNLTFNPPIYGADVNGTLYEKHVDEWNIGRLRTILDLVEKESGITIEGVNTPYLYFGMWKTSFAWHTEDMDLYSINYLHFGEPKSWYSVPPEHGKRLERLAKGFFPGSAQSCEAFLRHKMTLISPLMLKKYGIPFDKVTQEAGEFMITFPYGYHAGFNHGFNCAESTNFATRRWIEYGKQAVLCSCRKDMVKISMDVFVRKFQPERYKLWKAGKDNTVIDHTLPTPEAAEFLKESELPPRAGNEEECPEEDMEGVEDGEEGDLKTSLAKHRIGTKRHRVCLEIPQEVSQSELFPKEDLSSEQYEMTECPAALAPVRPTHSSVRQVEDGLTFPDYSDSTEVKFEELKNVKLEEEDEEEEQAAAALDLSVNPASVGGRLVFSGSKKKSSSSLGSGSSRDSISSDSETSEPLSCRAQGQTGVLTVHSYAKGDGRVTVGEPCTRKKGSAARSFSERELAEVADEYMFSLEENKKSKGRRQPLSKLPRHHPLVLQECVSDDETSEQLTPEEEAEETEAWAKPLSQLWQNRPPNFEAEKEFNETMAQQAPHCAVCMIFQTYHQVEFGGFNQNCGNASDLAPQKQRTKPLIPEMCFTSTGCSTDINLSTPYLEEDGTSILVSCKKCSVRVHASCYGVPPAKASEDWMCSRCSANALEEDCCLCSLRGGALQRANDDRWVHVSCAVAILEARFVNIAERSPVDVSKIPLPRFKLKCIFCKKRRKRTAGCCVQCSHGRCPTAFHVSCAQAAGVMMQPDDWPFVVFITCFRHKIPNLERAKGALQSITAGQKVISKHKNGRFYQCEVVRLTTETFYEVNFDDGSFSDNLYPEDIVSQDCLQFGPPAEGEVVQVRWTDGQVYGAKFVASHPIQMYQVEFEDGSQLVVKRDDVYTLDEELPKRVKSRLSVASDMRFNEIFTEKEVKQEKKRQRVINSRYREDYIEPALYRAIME
VDR inh – blocks the human vitamin D receptor. AID 504847. hit rate 0.93% among 400,000. Potency, µM, usual class: inhibitors. VDR-SRC2-3 peptide fluorescence polarization, 2 h
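Inhibition of the VDR/SRC2-3 peptide interaction is quantified by fluorescence polarization. Compounds (23 nl, pintool) incubate with the reagents for 2 hours at ambient room temperature.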
Hits are given with their value; . = inactive; ? = inconclusive; / = no result given; [ ] = dose if it differs, or a comment. The call rests on the fitted dose curve; in most records, active means well fitted curve in the direction sought with a large enough effect; inconclusive means small, poorly fitted or top-dose-only effect, or another doubt; inactive means no such curve, though single readings can be large; an effect the other way counts as inactive or inconclusive.

SMILES	BAZ2B block	G9a inh	PLK1 PBD inh	HP1b chromo inh	JMJD2A Tudor inh	VDR inh
CCOc1ccc(NC(=O)CSc2nnc(-c3ccncc3)n2-c2ccccc2)cc1	.	.	/	.	.	.
CCOC(=O)C(C(=O)OCC)c1cc(Br)c2noc3c2c1C(=O)c1ccccc1-3	7.94µM	2.51µM	1.89µM	?	50.1µM	?
O=C(CNc1ccccc1)c1ccc([N+](=O)[O-])cc1	?	4.5µM	?	.	.	?
COc1ccc(C(C)(O)c2nc(-c3csc4ccccc34)cs2)cc1 (stereo not drawn)	/	/	.	/	/	/
CCN1CCc2c(sc(-n3cccc3)c2C(C)NC(=O)Nc2ccc(C(=O)OC)cc2)C1 (stereo not drawn)	?	?	/	.	?	.
CN(C)CCCNc1nc2sc3c(c2c(=O)n1CCc1ccccc1)CCCCC3	?	45µM	.	?	?	.
COc1cccc(C(c2c(C)[nH]n(-c3ccccc3)c2=O)c2c(C)[nH]n(-c3ccccc3)c2=O)c1O	.	.	21µM	.	?	?
COc1ccc2c(CC(=O)Nc3cccc(S(=O)(=O)N4CCOCC4)c3)coc2c1	.	.	.	.	.	.
COc1ccc(-c2nc(C#N)c(N3CCN(c4ccccc4)CC3)o2)cc1	?	8.9µM	.	.	?	.
CN(C)C(=O)c1ccc(-c2nccc(NCc3ccccc3)n2)cc1	/	.[0.501 µM]	/	/	/	?
CC(=O)Nc1sc(NC(=O)c2ccccc2)nc1-c1cccs1	.	.	.	.	.	.
O=C(/C=C1\NC2(CCCC2)Cc2ccccc21)C(=O)N/N=C/c1ccc(O)c(O)c1	39.8µM	11.2µM	.	?	10µM	.
CCOc1ccc(C(=O)NCC(=O)N2CCCCCCC2)cc1	.	.[12.7 µM]	.	.	.	.
CCc1cccc(C)c1NC(=S)NCC1CCN(c2ccc(OC)cc2)C1 (stereo not drawn)	28µM	10µM	?	22µM	45µM	.
COc1ccc2cc(-c3[nH]ncc3CN3CCCN(c4ccccc4)CC3)ccc2c1	32µM	/	.	20µM	35µM	.
Cc1ccc2c(c1)NC(=O)c1cccnc1N2	.	45µM	.	.	.	.
CCCCCCC(=O)N1C/C=C\C(c2ccc(OC)cc2)N(Cc2ccc(F)cc2)C(=O)C1Cc1ccccc1 (stereo not drawn)	/	/	/	.	.	.
COC(=O)C1=C(C)N(Cc2cccnc2)C(=O)/C1=C\c1sccc1C	35µM	/	.	35µM	45µM	.
CN(C)c1ccc(O)c2c1C[C@@H]1C[C@H]3C(N(C)C)C(=O)C(C(N)=O)=C(O)[C@@]3(O)C(=O)C1=C2O (stereo partly drawn)	/	.[2.33 µM]	/	/	/	?
CC(=O)Nc1nc(=S)ss1	.	?	24µM	.	.	45µM
CCc1ccc(OCC(O)CN2CCN(c3ccc(OC)cc3)CC2)cc1 (stereo not drawn)	71µM	10µM	.	.	35µM	.
COc1ccc(Nc2oc(/C=C/c3ccc(OC)c(OC)c3)nc2C#N)cc1	.	.	/	.	.	.
O=C(C1=C(O)C(=O)N(Cc2ccco2)C1c1cccc([N+](=O)[O-])c1)c1ccco1 (stereo not drawn)	.	/	.	.	50.1µM	?
Cc1ccc(N2C(=O)c3ccccc3C2C(=O)c2cc(C)ccc2O)cc1 (stereo not drawn)	.	7.9µM	.	?	?	.
c1ccc(CNc2nc(-c3cccs3)nc3ccccc23)cc1	.	.	.	.	.	.
SMILES	BAZ2B block	G9a inh	PLK1 PBD inh	HP1b chromo inh	JMJD2A Tudor inh	VDR inh
CCOC(=O)c1[nH]cnc1C(=O)Nc1ccc(C)cc1	.	?	.	.	.	.
Oc1cccc2ccc[n+](CC(O)Cn3c4ccccc4c4ccccc43)c12 (stereo not drawn)	?	7.9µM	.	.	.	.
O=C(Nc1ccccc1)N1CCC2(CC1)CCN(C(=O)c1cnccn1)CC2	/	.[12.7 µM]	/	/	/	.
COc1ccc(NC(=O)C2CC(=O)N(Cc3ccco3)C2)cc1Cl (stereo not drawn)	.	.[12.7 µM]	.	.	.	.
O=C(CSc1nc(-c2ccccc2)c(-c2ccccc2)o1)N1CCOCC1	?	?	.	?	?	.
Cc1ccc(-c2nc(Nc3cccc(C)c3)sc2CC(=O)O)cc1	.	/	?	.	?	.
Cc1ccc(C)c(NC(=S)NCc2ccc3[nH]c4c(c3c2)CCCC4)c1	31.6µM	39.8µM	.	?	50.1µM	.
C=CCNC(=O)COc1ccc(Br)cc1Cl	.	.	.	.	.	.
O=C(Cc1ccccc1)Nc1ccccc1C(=O)N1CCN(c2ccccc2)CC1	.	?	.	.	.	.
